High-throughput results deposited in PubChem by National Center for Advancing Translational Sciences (NCATS).
TSHR antag: blocks TSH signaling through the human TSH receptor; TSHR-expressing cells, TSH-stimulated cAMP HTRF, 2 h; hits give low values; AID 504810; activity change, negative = inhibition, % at 11.5 µM; P16473; 0.2% of 330,000 active;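 active = activity change below a set negative limit, meaning inhibition stronger than a set level, cut at about -70% in these data; inconclusive = activity change between two set negative limits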
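Competitive HTRF cAMP read-out (cryptate anti-cAMP antibody, cAMP-d2; 30 min, room temperature) in freshly harvested TSHR cells. Compounds added before TSH at EC80 (4nM final), followed by 2 hours' incubation at 37 deg C.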
gsp ag: agonists of gsp mutant (McCune-Albright syndrome). 0.13% of 340,000 active. Potency, µM (top dose mostly 76.9 µM), usual class: activators. gsp mutant cells, cAMP HTRF, 30 min; active = well fitted activation curve with a large enough effect; inconclusive = small, poorly fitted or top-dose-only effect, or another doubt; inactive = no such curve, though single readings can be large or run the other way; cell line not stated here;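 note: phosphodiesterase inhibitor Ro 20-1724 added with compounds to block cAMP breakdown; nearly all actives have a fitted effect of over 60% in size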
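Cells stably selected in G418 were plated at 2000/well, grown 16-24 hr, then given compounds in DMSO with the PDE inhibitor […] (300 uM solution added) for 30 min at 37C; cAMP was read by HTRF.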
pAkt inh: inhibitors of Akt phosphorylation. Neuro2A IGF-stimulated pAkt S473 HTRF, 20 min; hits give low values. activity change, % for hits at 50 µM. 0.32% of 360,000 active. AID 651550; in the data active = activity change below about -80%; inconclusive = mostly about -51% to -80%
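Neuro2A cells in DMEM with 0.5% FBS, overnight at 37 deg C, given compound at single 50 µM final, then IGF (6 nM final) for 20 min at 37 deg C. Lysed; phospho-Akt Ser473 by HTRF after 24 h, 665/615 ratio.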
RXFP1 ag: activates the human relaxin receptor RXFP1. HEK293T-RXFP1 cAMP TR-FRET, 30 min; response scale: percent of porcine relaxin response, buffer zero. Q9HBX9. Potency, µM (titrated, usually from 57.5 µM), usual class: activators. 0.3% of 370,000 active. AID 2676; active = well fitted activation curve with a large enough effect; inconclusive = small, poorly fitted or top-dose-only effect; note: nearly all actives have a fitted effect of over 60% in size
Target sequence (Q9HBX9 whole entry, looked up): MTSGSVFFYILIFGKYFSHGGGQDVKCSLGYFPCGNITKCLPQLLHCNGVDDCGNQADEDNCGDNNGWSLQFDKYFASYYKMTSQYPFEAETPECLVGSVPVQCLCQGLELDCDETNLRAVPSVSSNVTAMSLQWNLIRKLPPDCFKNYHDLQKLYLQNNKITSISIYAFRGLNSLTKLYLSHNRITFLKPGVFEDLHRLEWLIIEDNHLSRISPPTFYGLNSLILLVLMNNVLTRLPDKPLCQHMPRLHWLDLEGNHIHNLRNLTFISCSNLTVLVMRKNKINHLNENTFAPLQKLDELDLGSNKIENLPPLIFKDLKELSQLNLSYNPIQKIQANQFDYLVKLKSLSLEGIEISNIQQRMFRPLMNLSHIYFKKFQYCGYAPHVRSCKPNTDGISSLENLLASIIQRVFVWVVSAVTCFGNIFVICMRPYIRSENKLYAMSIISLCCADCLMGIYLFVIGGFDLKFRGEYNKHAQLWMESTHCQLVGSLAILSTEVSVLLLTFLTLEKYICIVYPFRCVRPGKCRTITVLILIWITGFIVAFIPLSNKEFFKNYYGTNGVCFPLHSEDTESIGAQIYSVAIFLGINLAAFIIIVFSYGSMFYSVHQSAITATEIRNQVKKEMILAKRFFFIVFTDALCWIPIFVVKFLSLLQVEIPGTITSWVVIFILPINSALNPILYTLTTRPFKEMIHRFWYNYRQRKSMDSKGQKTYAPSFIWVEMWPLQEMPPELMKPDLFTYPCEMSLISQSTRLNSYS
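HEK293T cells stably expressing RXFP1 were pretreated with the PDE4 inhibitor Ro 20174, exposed to compounds for 30 min at 37C, lysed, and cAMP was read by TR-FRET. Data normalized to buffer (basal) and 29 nM porcine relaxin (100%).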
gsp antag: antagonists of gsp mutant (McCune-Albright syndrome) | gsp-mutant cells, cAMP HTRF, 30 min | Potency, µM (titrated, usually from 76.9 µM), hits mostly inhibitors | 0.4% of 340,000 active | AID 624288; calls by dose curve; cell line not stated here;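 note: intracellular cAMP measured with PDE inhibitor Ro 20-1724 present during compound exposure; nearly all actives have a fitted effect of over 65% in size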
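HTRF cAMP measurement after 30 min RT detection following 30 min, 37C compound treatment alongside […] (added as 300 uM solution) in G418-selected cells seeded at 2000/well and grown 16–24 h.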
RXFP1 antagonist: RXFP1 (human) relaxin receptor antagonism; activity change, negative = inhibition, % at 57.5 µM; HEK293-RXFP1, relaxin-stimulated cAMP HTRF, 30 min; hits give low values; Q9HBX9; 0.59% of 350,000 active;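 active = activity change of -60% or lower, but not beyond a set lower limit; inconclusive = change between -60% and -40%, or beyond the set limit; inactive = change above -40%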
Large screens that a line does not name were inactive. Sampled rows, rich in hits. Any-hit rate of the full collection: about 1.3%.

COc1ccc(CNC(=O)Cn2cnc3c(=O)n(C)c(=O)n(C)c32)cc1	gsp ag 18µM
Fc1ccccc1-c1nc2ccccc2[nH]1	none
O=C(NCCSCc1ccco1)Nc1cc(Cl)cc(Cl)c1	gsp antag inconclusive, RXFP1 antagonist -71
CCS(=O)(=O)Nc1ccc(C2=NN(C(=O)c3ccco3)C(c3cccc(F)c3)C2)cc1 (stereo unspecified)	gsp antag 22µM
COC(=O)CSc1nc(N2CCOCC2)c2c(c1C#N)CC(C)(C)OC2	none
CC1CCc2sc(C(=O)Nc3nnc(SCc4ccc(F)cc4)s3)cc2C1 (stereo unspecified)	pAkt inh -85%
COc1ccc(CNn2cnnc2)c(O)c1	none
CC(=O)N(CC(=O)N(C)C)c1ccccc1	none (no result: TSHR antag, gsp ag, pAkt inh, RXFP1 ag, gsp antag)
COC(=O)[C@]1(Cc2ccccc2)N[C@H](CN(C)C(=O)Nc2ccc(C)cc2)[C@@H]2C(=O)N(C)C(=O)[C@@H]21	none (no result: gsp ag, RXFP1 ag, RXFP1 antagonist)
Cc1ccc(OCCCn2c(-c3ccc(Cl)cc3)nc3ccccc3c2=O)cc1C	none (no result: TSHR antag, gsp ag, pAkt inh, gsp antag)
COc1ccc(S(=O)(=O)N2CCOCC2)cc1NC(=O)CSc1cccc[n+]1[O-]	gsp ag 15.8µM, RXFP1 ag inconclusive
FC(F)(F)c1nc(-c2cccs2)ncc1-c1nnnn1-c1ccc(Cl)cc1	TSHR antag -72, gsp antag inconclusive
COc1ccc(Br)cc1CN(C)C(=O)CNC(=O)c1ccc2ccccc2c1	gsp antag 32µM
NC(=O)c1cc(S(=O)(=O)NCc2ccc(F)cc2)cs1	TSHR antag -131.6, gsp ag inconclusive
OC1(c2ccccc2)CCNCC1	none (no result: TSHR antag, gsp ag, pAkt inh, RXFP1 ag, gsp antag)
CCOC(=O)c1ccc(NC(=O)c2noc3c2CCCC3)cc1	none (no result: TSHR antag, gsp ag, pAkt inh, gsp antag)
COC(=O)c1ccc(NC(C)=O)cc1OC	none (no result: TSHR antag, gsp ag, pAkt inh, RXFP1 ag, gsp antag)
CCCc1ccc(OCc2ccc(C(=O)N3CCN(c4ccccn4)CC3)o2)c(OC)c1	gsp antag inconclusive, RXFP1 antagonist -62.6
O=C(O)c1ccc(N=Nc2c(O)[nH]c3ccccc23)cc1	gsp ag inconclusive, gsp antag 28µM
COc1ccc(NC(=O)Cc2ccccc2)cn1	none
O=C(CNC(=O)c1ccc(Br)o1)Nc1ncccc1O	none
CCc1ccc(OCC(=O)NNC(=O)c2cc(S(=O)(=O)N(C)C)ccc2N2CCCC2)cc1	RXFP1 antagonist -114.0
COc1cc(-n2c(C)nc3cc(C(=O)N4CCOCC4)ccc32)cc(OC)c1OC	pAkt inh -113.7%
O=C(Cn1cnc2c(cnn2-c2ccc(F)cc2)c1=O)NCC1CCCO1 (stereo unspecified)	gsp ag inconclusive
Cc1cccc(CN2CCC(C(=O)Nc3cccc(-c4cccc(F)c4)c3)CC2)n1	RXFP1 antagonist inconclusive
O=C(Nc1ccc(Cl)cc1)Nc1nnc(-c2ccncc2)s1	none (no result: RXFP1 antagonist)
C=CCOc1c(Cl)cc(CNCCC)cc1Cl	pAkt inh -91%
C[C@@H]1CCN(C(=O)[C@H](CCCN=C(N)N)NS(=O)(=O)c2cccc3c2NC[C@H](C)C3)[C@@H](C(=O)O)C1	none (no result: TSHR antag, gsp ag, pAkt inh, RXFP1 ag, gsp antag)
CC(C)(C)c1ccc2c(c1)OC(C(=O)N/N=C\c1ccc(-c3cccc(C(=O)O)c3)o1)CO2 (stereo unspecified)	RXFP1 antagonist -74.5
Cc1ccc(C(C)C)c(OCC(=O)N2CCC(c3nc4ccccc4o3)CC2)c1	RXFP1 antagonist -98.3 (no result: TSHR antag, gsp ag, pAkt inh, gsp antag)
CCOc1ccc(N(CC(=O)OC)S(=O)(=O)c2ccc3c(c2)n(C)c(=O)c(=O)n3C)cc1	none
OCCN(CCO)c1ccc(C(c2ccccc2Cl)c2ccc(N(CCO)CCO)cc2Cl)c(Cl)c1	gsp antag inconclusive, RXFP1 antagonist -60
Cc1cccc(OCC(=O)NNc2c3ccccc3nc3ccccc23)c1	gsp antag 22.4µM, RXFP1 antagonist inconclusive
Cc1oc2c(c1C(=O)c1ccccc1)C(=O)C(=O)c1ccccc1-2	TSHR antag inconclusive, pAkt inh inconclusive, gsp antag inconclusive, RXFP1 antagonist -66
Cc1ccc(C(C)(C)C)cc1S(=O)(=O)N1CCC(C(=O)N2CCN(c3ccc(O)cc3)CC2)CC1	TSHR antag inconclusive
O=C1CC(NCc2ccc3c(c2)OCO3)C(=O)N1Cc1ccc2c(c1)OCO2 (stereo unspecified)	gsp antag 28µM
O=C(CSc1ncn[nH]1)N1N=C2/C(=C/c3ccccc3)CCCC2C1c1ccccc1 (stereo unspecified)	gsp ag inconclusive, gsp antag 35µM
Cc1ccc(CN2C(=O)c3ccccc3Sc3ccc(C(=O)NCCN4CCOCC4)cc32)cc1	TSHR antag -135.5
CN(C)c1ccc(C(C#N)c2ccc(Cl)cc2)nn1 (stereo unspecified)	none
CC(C)(C)c1ccc(C(=O)NCC(c2cccnc2)N2CCc3ccccc3C2)cc1 (stereo unspecified)	RXFP1 antagonist -76.9 (no result: TSHR antag, gsp ag, pAkt inh, gsp antag)
CCc1nc2sc3c(c2c(=S)[nH]1)CC(C)(C)OC3	gsp ag inconclusive, RXFP1 antagonist -66
O=C(COc1ccc2ccccc2c1)N1CCN(C(=O)c2ccco2)CC1	RXFP1 antagonist -84.2
COc1ccccc1N1CCN(C(=O)c2ccc(COc3cccc4c3OC(C)(C)C4)cc2)CC1	gsp antag inconclusive
OCCSc1ncnc2c1oc1ccccc12	none
C#Cc1cccc(C(=O)N2CCCC(CCC(=O)NCc3ccccc3F)C2)c1 (stereo unspecified)	none (no result: TSHR antag, RXFP1 ag)
Cc1cc(C=O)c(C)n1-c1ccc(NC2CCCC2)c([N+](=O)[O-])c1	TSHR antag -100, RXFP1 antagonist -65
NC(=O)/C=C/C(=O)Nc1ccc(Cl)cc1	none
Cc1cccc(N=C2NC(=O)/C(=C/C=C/c3ccco3)S2)c1	RXFP1 antagonist -72.5
COc1ccc(-n2nnc3c(=O)n(CC(=O)NCC4CCCO4)cnc32)cc1 (stereo unspecified)	gsp ag 7.9µM, RXFP1 ag 11µM
CCOC(=O)c1oc2ccc(S(=O)(=O)n3nc(-c4ccccc4)cc3N)cc2c1C	gsp antag 7.9µM (no result: RXFP1 antagonist)
S=c1[nH]cc(-c2ccccc2)n1-c1cccc(Cl)c1	none
Cc1ccc(S(=O)(=O)c2cn(CC(=O)Nc3ccc4c(c3)OCO4)c3ccccc3c2=O)cc1	none (no result: TSHR antag, gsp ag, pAkt inh, gsp antag, RXFP1 antagonist)
O=C(COc1cccnc1[N+](=O)[O-])N1CCN(S(=O)(=O)c2ccccc2)CC1	gsp antag 50µM
Cc1ccc(CNC(=O)CCCn2nc(C)n3ccnc3c2=O)cc1	gsp ag inconclusive, RXFP1 ag 16µM
C#CCOc1ccccc1/C=N/NC(=O)c1ccccc1OCc1ccccc1	gsp antag 12.6µM
O=C1c2cccc3cccc(c23)C(=O)N1Cc1cccnc1	none
CCOC(=O)c1cnc2ccc(C)cc2c1Nc1ccc(N(CC)CC)cc1	RXFP1 antagonist -70 (no result: TSHR antag, gsp ag, pAkt inh, gsp antag)
